Compounds without any hit were thinned out: in the full panel of roughly 79,000, 15% have a hit. Active and inactive are the calls of the source. No stated cut-off is given here; in the data, active means growth inhibition above about 70%; inactive means the rest.
Experiments:
[1] = NCI Yeast Anticancer Drug Screen. Data for the rad50 strain (AID 155);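 further: 0% = growth of vehicle-only cultures of the same strain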; details: S. cerevisiae rad50 strain growth inhibition; at 50.0 µM; active compounds read high
Method in brief: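 Yeast carrying a defined DNA repair defect were exposed to test compounds, and growth was compared with vehicle-treated controls to give percent inhibition.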

[2] = NCI Yeast Anticancer Drug Screen. Data for the mec2-1 strain (AID 157); details: S. cerevisiae mec2-1 strain, at 50.0 µM, active compounds read high
Method in brief: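 Mutant yeast (mec2-1) grown with compound; growth inhibition relative to vehicle control reported.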

[3] = NCI Yeast Anticancer Drug Screen. Data for the sgs1 mgt1 strain (AID 161);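 further: 0% = growth of cultures given vehicle only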; details: S. cerevisiae sgs1 mgt1 strain, at 50.0 µM, active compounds read high
Method in brief: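 Growth of a repair-deficient yeast mutant was monitored after compound treatment and expressed as inhibition relative to vehicle-treated cultures.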

[4] = NCI Yeast Anticancer Drug Screen. Data for the cln2 rad14 strain (AID 165);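 further: 0% = growth equal to vehicle treated cultures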; details: S. cerevisiae cln2 rad14 strain, at 50.0 µM, active compounds read high
Method in brief: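 Readout is yeast growth inhibition versus vehicle-treated controls, using a strain with cln2 and rad14 alterations exposed to compound.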

[5] = NCI Yeast Anticancer Drug Screen. Data for the bub3 strain (AID 167); details: S. cerevisiae bub3 mutant strain, at 50.0 µM, active compounds read high
Method in brief: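 Compounds were applied to a genetically altered yeast strain carrying a cell-cycle control defect. Growth inhibition was scored against vehicle-treated controls.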

[6] = NCI Yeast Anticancer Drug Screen. Data for the mlh1 rad18 strain (AID 175); details: S. cerevisiae mlh1 rad18 strain growth inhibition; at 50.0 µM; active compounds read high
Method in brief: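 Genetically defined yeast (DNA repair-deficient) exposed to compounds; growth inhibition determined relative to vehicle.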

Measured: growth inhibition

CO/C(=N\N=C\c1ccccc1F)c1ccncc1
inactive: [1] -25.9% | [2] -64.8% | [3] -70.8% | [4] 1.7% | [5] -28.6% | [6] -60.6%

Cc1occc1C(=S)Nc1ccc(Cl)c(C(=O)OC2CCCC2)c1
inactive: [1] 40.1% | [2] 21.2% | [3] 35% | [4] 60.5% | [5] 46.4% | [6] 29.6%

CNC(=O)C(C)NC(=O)C(Cc1ccccc1)NC(=O)OC(C)(C)C (configuration not stated)
inactive: [1] -10.2% | [2] -57.7% | [3] -16.2% | [4] -28.8% | [5] -19.2% | [6] 1.05%

CS(=O)(=O)N(CCC#N)c1ccc(/C=N/NC(=O)CC(=O)Nc2cccc(Cl)c2)cc1
inactive: [1] -6.75% | [2] 18.1% | [3] 10.7% | [4] 19.6% | [5] -6.15% | [6] 8.65%

CSc1nc2ncnc(NCc3ccc(Cl)cc3)c2[nH]1
inactive: [1] -11% | [2] -4.35% | [3] -4.1% | [4] -43.3% | [5] -7.45% | [6] -35.7%

C1CN(SSN2CCSCC2)CCS1
inactive: [1] -2.1% | [2] -18.5% | [3] 6.5% | [4] -100% | [5] 7.15% | [6] -14.5%

CNc1nc(N)nc(N)c1N1CCN(c2ccc(C(=O)O)cc2)CC1
inactive: [1] 13.3% | [2] -0.8% | [3] 19.8% | [4] 9.95% | [5] 17.2% | [6] 16.6%

O=[N+]([O-])c1ccc(C2ON=C(c3ccccc3)N2C23CC4CC(CC(C4)C2)C3)cc1 (configuration not stated)
inactive: [1] -12.6% | [2] -9% | [3] -6.1% | [4] 25.5% | [5] -6.5% | [6] -28.4%

N=C(N)SC1CC2CC1C1C=CCC21 (configuration not stated)
inactive: [1] 6.65% | [2] -6.6% | [3] 16.4% | [4] -19.1% | [5] 9.05% | [6] 16.2%

CCOC(=O)c1c(C)c2c(n1C)CC/C(=C\N1CCOCC1)C2=O
inactive: [1] 11.3% | [2] 13.1% | [3] 13.6% | [4] -13.8% | [5] 14.5% | [6] 15.2%

CCOc1ccc(NC(=S)NC=C(C#N)C#N)cc1
inactive: [1] -17.8% | [2] -12.6% | [3] -9.55% | [4] -4.9% | [5] 7.75% | [6] -5.75%

COc1cccc(Nc2nc(NS(=O)(=O)c3cc(C)c(Cl)cc3S)n[nH]2)c1
inactive: [1] -7.6% | [2] -2.3% | [3] -6.25% | [4] 7.95% | [5] 16.1% | [6] 15.8%

C=C1C(=O)OC2CC(C)C(C(CC(C)=O)OC(C)=O)=CCC12 (configuration not stated)
inactive: [1] 0.6% | [2] 5.1% | [3] 3.6% | [4] 6.8% | [5] 6.1% | [6] -53.7%

C=CCNC(=S)NC=C(C(N)=O)C(N)=O
inactive: [1] -25.9% | [2] -33% | [3] -22.5% | [4] -19.5% | [5] -4.9% | [6] -19.9%

NC1CC(=O)C(CC2C(=O)CC(N)CC2=O)C(=O)C1 (configuration not stated)
inactive: [1] -1.3% | [2] 0.05% | [3] 3.35% | [4] -1.8% | [5] -1.15% | [6] -3.65%

COC1OC(COS(=O)(=O)c2ccc(C)cc2)C2OC(C)(C)OC2C1OS(=O)(=O)c1ccc(C)cc1 (configuration not stated)
inactive: [1] 54.9% | [2] 16.8% | [3] -4.4% | [5] 3.85% | [6] 7.1%
active: [4] 84.2%

OCC(O)CS (configuration not stated)
inactive: [1] -15.2% | [2] 0.1% | [3] -4.8% | [4] 36.1% | [5] -4.5% | [6] -15.5%

c1ccc(CNCCCNCCCCNCCCNCc2ccccc2)cc1
inactive: [1] 7.75% | [2] -5.5% | [3] 9.4% | [4] -10.3% | [5] 17.8% | [6] 7.45%

CC(=O)Nc1ccc(S(=O)(=O)c2ccc(NC(C)=O)s2)s1
inactive: [1] -6.05% | [2] -1.3% | [3] -4.1% | [4] -15.4% | [5] -15.3% | [6] -18.9%

c1ccc2c(c1)C1C3c4ccccc4C1C1C2C31
inactive: [1] 5.1% | [2] 12.1% | [3] -0.1% | [4] 2.6% | [5] 3.5% | [6] -2.8%

NNC(=O)c1ccc2ccccc2c1O
inactive: [1] 17.4% | [2] 14.8% | [3] 17.1% | [4] 0.05% | [5] 22.1% | [6] 49%

O=C1/C(=C/c2ccccc2)CN(C(=O)Oc2ccccc2)C/C1=C\c1ccccc1
inactive: [1] -21% | [2] -15.2% | [3] -12.9% | [4] 10.3% | [5] -7.05% | [6] -13.8%

COc1ccc(N=Cc2c(O)c(O)c(C(C)C)c3cc(C)c(-c4c(C)cc5c(C(C)C)c(O)c(O)c(C=Nc6ccc(OC)cc6)c5c4O)c(O)c23)cc1
inactive: [1] 2.2% | [2] 1.75% | [3] -12.2% | [4] -18.4% | [5] -5.75% | [6] -6.2%

O=C(Cn1c(=O)oc2ccc(C(=O)c3ccccc3Cl)cc21)c1ccc([N+](=O)[O-])cc1
inactive: [1] -27.6% | [2] -28.3% | [3] 13% | [4] -8.45% | [5] -2.25% | [6] -2.65%

CC1=NCCN1CCN
inactive: [1] 20.6% | [2] -17.2% | [3] 23.8% | [4] 12.9% | [5] 13.6% | [6] 23.6%

Nc1cc(=O)[nH]c2ncnn12
inactive: [1] 18.2% | [2] -12% | [3] 2.4% | [4] 6.2% | [5] 4% | [6] 20.1%

COc1ccc(/C=N/NC(=O)c2ccccc2OC)cc1
inactive: [1] 1.85% | [2] 19.6% | [3] 29.9% | [4] -11.5% | [5] -10.8% | [6] 36.1%

N#CC(C#N)=CNC(=S)Nc1ccc(Cl)c(Cl)c1
inactive: [1] 44.1% | [2] 39.7% | [3] 47.6% | [4] 37.7% | [5] 36% | [6] 62.5%

COc1ccc(-c2cc(-c3ccccc3)c(-c3ccccc3)nn2)cc1CN1CCOCC1
inactive: [1] 2.65% | [2] -29.2% | [3] -17.1% | [4] 10.7% | [5] -5.05% | [6] -7.85%

COc1ccc(-c2nnc3cc(C)n4nnnc4n23)cc1OC
inactive: [1] 5.3% | [2] 5.55% | [3] 13.7% | [4] 9.1% | [5] 11.6% | [6] 16.2%

COc1ccc(OC)c(CNc2ccc(C(=O)O)cc2)c1
inactive: [1] 11.4% | [2] -1.25% | [3] 15% | [4] -1.9% | [5] 6.75% | [6] 29.6%

CN1CCN(CCN2C(=O)c3ccccc3C2=O)CC1
inactive: [1] -12.3% | [2] 2.65% | [3] -10.5% | [4] -15% | [5] -10.8% | [6] -43.8%

CC1(CO)COC(=O)C(C)(C2(C)NC(C)(CO)COC2=O)N1 (configuration not stated)
inactive: [1] 3.6% | [2] -17.6% | [3] -17.6% | [4] 13.1% | [5] -24.2% | [6] 4.05%

C[N+](C)(C)C1(Cc2ccccc2)c2ccccc2-c2ccc(Cl)cc21 (configuration not stated)
inactive: [1] 29.1% | [2] 4.85% | [3] 21.2% | [4] -15.8% | [5] -6.8% | [6] 5.9%

O=C(CCc1cc(O)cc(O)c1)NCCc1cc(O)cc(O)c1
inactive: [1] 6.55% | [2] 5.9% | [3] 17.4% | [4] 26.4% | [5] 8.8% | [6] -46%

Fc1ccc(F)c(C(Nc2nncs2)Nc2nncs2)c1
inactive: [1] 7.3% | [2] -8.75% | [3] 7.75% | [4] 2.4% | [5] 8.45% | [6] 7.85%

O=S(=O)(CS(=O)(=O)Nc1ccccc1)Nc1ccccc1
inactive: [1] 21.1% | [2] 26.9% | [3] 21.7% | [4] -4.45% | [5] 11.3% | [6] 21.3%
